In the supplement of paper PMC3334620:
The full ranking holds about 33,000 sequences; the median of “E-score (-0.5 to 0.5)” is about -0.041, and the highest 2% start at about 0.37. Many of the other results were omitted from the sample, so the highest values are more common in it than they were.

target: T1, Ecm22 (UniProt Q05958); assay: PBM E-score (8-mer binding enrichment) (E-score (-0.5 to 0.5)); higher = stronger / more preferred TF binding; settings: protein concentration: 200 nM; construct: GST-full length
T1 sequence: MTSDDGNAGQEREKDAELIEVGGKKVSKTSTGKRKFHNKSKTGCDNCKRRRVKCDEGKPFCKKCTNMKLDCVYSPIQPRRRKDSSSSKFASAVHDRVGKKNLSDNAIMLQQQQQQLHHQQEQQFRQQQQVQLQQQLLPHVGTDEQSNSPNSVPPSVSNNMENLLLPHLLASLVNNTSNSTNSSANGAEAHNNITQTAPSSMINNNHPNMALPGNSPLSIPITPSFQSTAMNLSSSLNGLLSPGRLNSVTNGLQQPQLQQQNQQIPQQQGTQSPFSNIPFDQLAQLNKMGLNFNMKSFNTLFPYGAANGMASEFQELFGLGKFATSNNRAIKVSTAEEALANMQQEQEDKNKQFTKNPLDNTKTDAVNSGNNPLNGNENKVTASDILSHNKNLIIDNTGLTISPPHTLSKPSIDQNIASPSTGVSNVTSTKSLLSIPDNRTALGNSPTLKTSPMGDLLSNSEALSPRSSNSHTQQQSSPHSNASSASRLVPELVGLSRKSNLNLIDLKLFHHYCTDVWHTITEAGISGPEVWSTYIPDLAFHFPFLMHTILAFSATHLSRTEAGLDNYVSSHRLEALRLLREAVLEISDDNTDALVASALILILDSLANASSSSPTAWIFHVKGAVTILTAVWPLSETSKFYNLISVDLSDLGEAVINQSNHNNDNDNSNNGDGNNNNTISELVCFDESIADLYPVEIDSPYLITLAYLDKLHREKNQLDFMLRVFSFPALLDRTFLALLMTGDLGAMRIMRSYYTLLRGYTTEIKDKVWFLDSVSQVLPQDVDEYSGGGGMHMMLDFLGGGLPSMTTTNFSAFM
Outline: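 Yeast transcription factors carrying a GST tag, as full-length proteins or DNA-binding domains, were produced by PURExpress in vitro transcription/translation. About 100-200 nM protein was applied to universal all-10-mer Agilent arrays, double-stranded by primer extension on fresh or once-stripped slides. Bound protein was detected with fluorescent anti-GST, and scans were normalised with masliner. The Universal PBM Analysis Suite gave each ungapped eight-base word, pooled with its reverse complement, an E-score, a modified Wilcoxon-Mann-Whitney statistic.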

Row | Sequence | PBM E-score
1 | CCTTAGCA | -0.287
2 | TCGAACGA | 0.373
3 | ACACGAGG | 0.324
4 | ATACGGAT | 0.332
5 | CGGTACAA | 0.214
6 | ATATACGA | 0.49
7 | ACACGGGA | 0.0892
8 | ACACGAAG | 0.249
9 | GCCGTTGA | -0.138
10 | CGTCGATC | 0.0984
11 | ACTCAGTC | -0.147
12 | ACGAGTTA | 0.422
13 | TATACTGA | 0.182
14 | GCCCAACC | 0.0862
15 | CGTCGTAG | 0.406
16 | GGGTCCTA | -0.218
17 | AGACAAAG | 0.0946
18 | AGGGTACA | -0.0565
19 | AGTATGAC | 0.0876
20 | TGGGTAAA | 0.0399
21 | ATGCGAGA | 0.302
22 | AGGTCAGA | -0.204
23 | TGTTTAAA | -0.172
24 | CCGAGGTC | 0.11
25 | GACGTATA | 0.365

Row | Sequence | PBM E-score
26 | ACCTTCGG | 0.188
27 | ACGCAGAT | 0.194
28 | AAACGATG | 0.439
29 | TCGAGAAA | 0.0202
30 | GAGAGGGA | -0.212
31 | GTCGTAGA | 0.4
32 | ATCGTTGG | -0.0634
33 | CATATACA | 0.0321
34 | TGAGTAAA | -0.13
35 | GTTTCGTA | 0.44
36 | AAAAACGG | 0.13
37 | ACGTATAC | 0.381
38 | CCGTCGGA | 0.0756
39 | CCACGACC | 0.00845
40 | CTACTGCA | -0.158
41 | ACGAAGCA | 0.378
42 | CCTCGTTC | 0.474
43 | CCCTGATA | -0.194
44 | ACCCCCTC | -0.274
45 | CATAGGAC | -0.091
46 | CTACGATC | 0.325
47 | CGCACCAC | 0.0793
48 | ATTTCTGA | -0.286
49 | GGTATTTA | -0.00022
50 | GTGGCGTA | 0.042

Row | Sequence | PBM E-score
51 | AGGTCTAT | 0.0387
52 | GTTTTCCA | 0.061
53 | CTGAACGA | 0.456
54 | CATACGAC | 0.451
55 | CTTTGGCA | -0.144
56 | GAAACGGA | 0.256
57 | CCTAAACC | -0.00691
58 | AGGGACAC | -0.0536
59 | GACGAAGC | 0.0937
60 | AAACGATC | 0.423
61 | CCAAACGG | 0.287
62 | ACGTACCC | 0.295
63 | CGAGTACA | 0.246
64 | GCGTCGTA | 0.471
65 | GCTGCGAA | 0.0942
66 | TGCTAACA | -0.0691
67 | AATGTCCG | 0.127
68 | CTCGCAGA | 0.0487
69 | TCCGTACA | 0.379
70 | CGTGGATC | -0.0292
71 | AGTACAGA | 0.0225
72 | AAGAGTTC | 0.00406
73 | CGCCAGAC | 0.00345
74 | CTCGCTTA | 0.41
75 | TAGGGAGA | -0.252

Row | Sequence | PBM E-score
76 | ACGACGAG | 0.38
77 | GCGAACGC | 0.138
78 | ACCGTCGA | -0.216
79 | GCAAATGA | 0.0372
80 | ACGAACAC | 0.318
81 | CAAGCTTC | 0.0567
82 | ATCGGGCA | -0.122
83 | ACACGGCA | 0.108
84 | CGAAACCA | 0.28
85 | GAGCGAGC | 0.354
86 | AAGCCGTC | -0.0956
87 | AAGCGGTA | 0.145
88 | GGTACAAC | 0.0714
89 | CAATGACG | -0.147
90 | CTCCGCGC | -0.0267
91 | ATCACTAA | -0.0903
92 | GGTAACAC | -0.135
93 | CTTTCCGC | -0.0543
94 | AGTTTAGC | -0.19
95 | ACACATTA | 0.031
96 | GCAACTGA | 0.0723
97 | GGTCCACC | -0.214
98 | AACGAGAG | 0.433
99 | GTGGAACA | 0.0214
100 | AGCCTCTC | -0.117

Row | Sequence | PBM E-score
101 | CCACCGTA | 0.34
102 | CGCACGTC | 0.00508
103 | CACGAGCA | 0.0712
104 | AACGATTG | 0.384
105 | CGTAAAAA | 0.404
106 | ATACGGAC | 0.362
107 | ATAAACTG | 0.0158
108 | CATACGGC | 0.3
109 | GGTTACCA | 0.0711
110 | GAAGAAGA | -0.0416
111 | ACGACGTG | 0.372
112 | GCGAACAA | 0.148
113 | GAAGGTTA | -0.016
114 | ATCGGTCG | 0.211
115 | AACGTTCC | 0.259
116 | GCGACGGA | 0.124
117 | ACTCGGTC | 0.229
118 | ATCGAGAT | 0.0251
119 | ACGAATTC | 0.269
120 | GGTATAGA | -0.0121
121 | AAAGGCTT | -0.177
122 | AACGTACG | 0.378
123 | AAGGACAC | -0.168
124 | GAAGTATC | 0.0371
125 | AACGGTAA | 0.267

Row | Sequence | PBM E-score
126 | GGCTCGTA | 0.479
127 | CTTACGGA | 0.0416
128 | ACGTTCCC | 0.269
129 | CTGCTCTA | 0.0645
130 | ATCGTTAG | 0.201
131 | CTCAAGTA | -0.142
132 | CGTTTGGC | 0.394
133 | GCCTCGCA | 0.205
134 | CGGTACGA | 0.492
135 | ACCTTAAC | 0.0365
136 | CGTTTCGA | 0.202
137 | AACCTCTT | -0.0421
138 | AGCCTTAA | -0.0857
139 | CGTTCCGA | 0.444
140 | GCTTCCCC | -0.098
141 | CCTTTCAA | -0.203
142 | GGATCCCC | -0.0315
143 | AGACAGAA | -0.0147
144 | AGACTTAT | -0.104
145 | GGCGTTTA | 0.166
146 | GGCTCGAA | 0.0317
147 | CCAAGCCC | -0.117
148 | ATGCTGAG | -0.31
149 | ACCGAGCT | 0.235
150 | AGTACCAG | -0.14

Row | Sequence | PBM E-score
151 | GGTTTAGA | -0.179
152 | ACTTTACG | 0.394
153 | CATACGAA | 0.451
154 | CACGTTCA | -0.131
155 | ATTGACTC | -0.0667
156 | AAGAGCGT | 0.0857
157 | GTCGCTGA | -0.073
158 | AACGACGG | 0.444
159 | GATTCGTA | 0.45
160 | GGAAACGA | 0.426
161 | AATGGGCA | -0.0348
162 | ATGATGAC | -0.0358
163 | AGGAGCCT | -0.308
164 | GTACGAAA | 0.467
165 | GAGCGAGA | 0.377
166 | ACGGTAGC | -0.00152
167 | ATTCTCGA | 0.168
168 | CATCGTCG | 0.0968
169 | ATAGTATC | 0.127
170 | ACACCGTA | 0.313
171 | AAACGAAC | 0.454
172 | ATCGTATC | 0.418
173 | GACGTTCC | 0.141
